# “And” between values parts separate entries of the source, which are not always exact repeats. Identical values can stand only once. Inconclusive results are not listed. The source holds several records for some structures; these can differ, active in one and inactive in another. The source made the active and inactive calls. How the source made its calls: active means hit-call score of the fitted dose curve at least 0.9, where 1 is the maximum; inconclusive means response in the unintended direction; inactive means score below 0.9.
# Assays:
# [1] = target: mouse Estrogen Receptor alpha (Era), Esr1 (gene 13982) (UniProt P19785); experiment: NVS_NR_mERa: NovaScreen (NVS) Nuclear Receptor Binding Assay for mouse Estrogen Receptor alpha (Era) (AID 2283378);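 further: hit means loss of bound radioligand signal relative to DMSO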
# Method in brief: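 Cell-free radioligand competitive displacement binding, read by filter-based scintillation counting 18 h after dosing. Primary screen run in duplicate at 25 uM, actives retested in concentration series; loss of signal versus DMSO.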
# [2] = target: Estrogen receptor (Homo sapiens) (UniProt P03372); experiment: OT_ERa_GFPERaERE_0120: Odyssey Thera (OT) 2-hour HeLa Transcription Induction Assay for Estrogen Receptor (AID 2283382)
# Sequence of Estrogen receptor (Homo sapiens) (P03372 whole entry, looked up): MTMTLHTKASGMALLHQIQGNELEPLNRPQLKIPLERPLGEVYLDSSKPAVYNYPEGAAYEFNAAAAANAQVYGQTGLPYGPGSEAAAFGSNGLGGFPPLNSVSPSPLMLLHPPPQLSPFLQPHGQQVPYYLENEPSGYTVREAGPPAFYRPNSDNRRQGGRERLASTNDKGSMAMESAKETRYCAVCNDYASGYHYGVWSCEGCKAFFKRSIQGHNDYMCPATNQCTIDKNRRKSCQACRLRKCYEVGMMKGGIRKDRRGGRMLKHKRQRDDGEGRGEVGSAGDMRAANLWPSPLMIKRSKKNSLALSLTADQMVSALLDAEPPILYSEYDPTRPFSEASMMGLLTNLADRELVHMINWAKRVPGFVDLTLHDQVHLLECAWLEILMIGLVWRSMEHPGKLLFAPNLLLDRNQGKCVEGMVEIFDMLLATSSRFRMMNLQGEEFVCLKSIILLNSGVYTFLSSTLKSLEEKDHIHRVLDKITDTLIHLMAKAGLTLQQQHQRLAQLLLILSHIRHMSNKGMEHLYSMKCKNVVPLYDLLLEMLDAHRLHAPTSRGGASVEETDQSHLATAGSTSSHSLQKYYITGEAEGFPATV
# Method in brief: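 HeLa cells were dosed with test chemical and read 2 hours later for GFP-ERα/ERE-linked fluorescent protein induction by fluorescence microscopy. Gain-of-signal was fitted relative to DMSO baseline, quantified by high content image analysis.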
# [3] = target: Peroxisome proliferator-activated receptor gamma (Homo sapiens) (UniProt P37231); experiment: NVS_NR_hPPARg: NovaScreen (NVS) Nuclear Receptor Binding Assay for human Peroxisome Proliferator-activated Receptor gamma (PPARg) (AID 2283370)
# Sequence of Peroxisome proliferator-activated receptor gamma (Homo sapiens) (P37231 whole entry, looked up): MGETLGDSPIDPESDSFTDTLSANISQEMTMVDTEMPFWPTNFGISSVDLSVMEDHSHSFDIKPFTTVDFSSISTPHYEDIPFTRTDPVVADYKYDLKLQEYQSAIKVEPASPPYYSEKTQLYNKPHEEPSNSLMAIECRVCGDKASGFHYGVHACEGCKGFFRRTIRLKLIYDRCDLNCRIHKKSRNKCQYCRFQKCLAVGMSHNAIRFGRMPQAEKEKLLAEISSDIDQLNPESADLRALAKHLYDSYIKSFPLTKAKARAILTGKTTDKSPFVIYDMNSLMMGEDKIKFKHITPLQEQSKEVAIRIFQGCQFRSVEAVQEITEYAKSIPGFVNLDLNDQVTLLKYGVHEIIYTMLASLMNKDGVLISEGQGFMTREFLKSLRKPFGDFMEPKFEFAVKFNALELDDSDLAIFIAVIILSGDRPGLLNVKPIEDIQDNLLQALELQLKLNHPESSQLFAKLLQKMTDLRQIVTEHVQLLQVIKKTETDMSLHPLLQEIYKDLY
# Method in brief: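 Cell-free fluorescence polarization binding to human PPARg protein, read 2 h after dosing. Primary screen in duplicate at 25 uM, actives followed in concentration series; loss of signal relative to DMSO scored.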
# [4] = target: human Norepinephrine Transporter (NET), SLC6A2 (gene 6530) (UniProt P23975); experiment: NVS_TR_hNET: NovaScreen (NVS) Transporter Assay for human Norepinephrine Transporter (NET) (AID 2283377);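 further: cell-free membrane protein extracted from CHO cells expressing human NET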
# Sequence of human Norepinephrine Transporter (NET), SLC6A2 (gene 6530) (P23975 whole entry, looked up): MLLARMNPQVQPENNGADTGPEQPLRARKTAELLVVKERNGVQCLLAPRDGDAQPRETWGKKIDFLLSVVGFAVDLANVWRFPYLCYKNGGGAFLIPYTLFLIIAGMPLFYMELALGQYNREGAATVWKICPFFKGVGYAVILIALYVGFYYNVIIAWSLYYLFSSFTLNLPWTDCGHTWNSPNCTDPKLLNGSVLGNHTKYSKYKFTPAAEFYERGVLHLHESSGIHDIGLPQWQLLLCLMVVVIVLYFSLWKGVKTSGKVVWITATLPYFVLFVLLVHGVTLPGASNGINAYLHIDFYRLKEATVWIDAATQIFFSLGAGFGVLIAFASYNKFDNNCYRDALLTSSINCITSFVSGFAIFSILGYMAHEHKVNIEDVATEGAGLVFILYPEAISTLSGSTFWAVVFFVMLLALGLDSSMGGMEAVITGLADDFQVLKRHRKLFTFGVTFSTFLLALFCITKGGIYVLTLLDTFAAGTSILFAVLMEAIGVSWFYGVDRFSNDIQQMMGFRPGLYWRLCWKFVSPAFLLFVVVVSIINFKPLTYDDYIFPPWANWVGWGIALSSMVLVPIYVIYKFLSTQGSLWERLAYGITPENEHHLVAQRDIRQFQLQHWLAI
# Method in brief: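 Radioligand binding to human NET in cell-free CHO-derived protein preparations, read by filter-based scintillation counting 1 hour after dosing. Loss of signal versus DMSO baseline indicated displacement; primary screening in duplicate at 25 uM, actives then titrated.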
# [5] = target: Agonist Androgen Response Element (ARE), AR (gene 367) (UniProt P10275); experiment: OT_AR_ARELUC_AG_1440: Odyssey Thera (OT) 24-hour CHO-K1 Luciferase Assay for Agonist Androgen Response Element (ARE) (AID 2283379)
# Sequence of Agonist Androgen Response Element (ARE), AR (gene 367) (P10275 whole entry, looked up): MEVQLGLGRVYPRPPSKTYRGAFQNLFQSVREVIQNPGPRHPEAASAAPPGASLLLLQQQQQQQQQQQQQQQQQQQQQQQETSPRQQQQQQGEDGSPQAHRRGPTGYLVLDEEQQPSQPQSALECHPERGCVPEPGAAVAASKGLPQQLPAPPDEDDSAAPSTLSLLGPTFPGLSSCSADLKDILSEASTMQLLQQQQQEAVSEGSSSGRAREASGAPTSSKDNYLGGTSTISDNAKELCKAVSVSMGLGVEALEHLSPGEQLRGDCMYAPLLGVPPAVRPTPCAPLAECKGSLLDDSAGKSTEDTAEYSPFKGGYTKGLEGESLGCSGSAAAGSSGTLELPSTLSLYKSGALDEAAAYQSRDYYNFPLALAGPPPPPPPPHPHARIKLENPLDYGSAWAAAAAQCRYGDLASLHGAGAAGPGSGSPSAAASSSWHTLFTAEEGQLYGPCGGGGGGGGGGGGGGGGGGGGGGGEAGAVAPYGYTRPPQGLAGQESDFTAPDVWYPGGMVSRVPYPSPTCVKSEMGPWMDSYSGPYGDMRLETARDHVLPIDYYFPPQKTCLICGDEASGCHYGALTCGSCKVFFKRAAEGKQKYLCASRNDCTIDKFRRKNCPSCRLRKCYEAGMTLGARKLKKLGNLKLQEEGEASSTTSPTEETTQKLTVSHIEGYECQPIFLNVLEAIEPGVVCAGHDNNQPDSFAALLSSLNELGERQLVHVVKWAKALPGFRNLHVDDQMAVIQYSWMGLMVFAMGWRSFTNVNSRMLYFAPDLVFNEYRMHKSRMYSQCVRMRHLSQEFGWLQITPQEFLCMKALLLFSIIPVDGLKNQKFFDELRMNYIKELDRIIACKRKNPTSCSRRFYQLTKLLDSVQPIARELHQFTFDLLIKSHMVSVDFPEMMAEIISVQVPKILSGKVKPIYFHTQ
# Method in brief: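 Seed CHO-K1 cells; dose compounds for 24 h; add D-luciferin plus ATP in PBS; read luminescence. Signal increase relative to vehicle defines agonist activity, with at least 3 replicate wells per sample.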
# [6] = target: Bile acid receptor (Homo sapiens) (UniProt Q96RI1); experiment: OT_FXR_FXRSRC1_0480: Odyssey Thera (OT) 8-hour HEK293T Protein-Complementation Assay for Farnesoid X receptor/SRC-1 Co-activator (AID 2283383)
# Sequence of Bile acid receptor (Homo sapiens) (Q96RI1 whole entry, looked up, the tested form may be a part): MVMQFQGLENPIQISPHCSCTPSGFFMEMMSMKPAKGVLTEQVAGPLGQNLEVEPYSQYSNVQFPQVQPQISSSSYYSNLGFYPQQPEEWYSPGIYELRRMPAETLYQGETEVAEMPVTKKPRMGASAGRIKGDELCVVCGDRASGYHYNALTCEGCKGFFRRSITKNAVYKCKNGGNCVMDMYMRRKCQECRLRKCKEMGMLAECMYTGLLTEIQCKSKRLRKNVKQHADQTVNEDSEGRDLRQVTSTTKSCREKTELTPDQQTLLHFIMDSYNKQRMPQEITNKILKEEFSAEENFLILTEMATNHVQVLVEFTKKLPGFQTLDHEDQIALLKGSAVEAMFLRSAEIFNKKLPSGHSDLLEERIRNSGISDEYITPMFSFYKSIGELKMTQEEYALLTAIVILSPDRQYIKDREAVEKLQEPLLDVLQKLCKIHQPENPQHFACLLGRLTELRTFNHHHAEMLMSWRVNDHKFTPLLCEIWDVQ
# Method in brief: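 HEK293T cells expressing FXR and SRC-1 fused to reporter fragments were dosed with compound for 8 h; fluorescence from the reconstituted reporter marked co-activator recruitment. Gain of signal was fitted against the DMSO baseline.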
# [7] = target: Bile acid receptor (Homo sapiens) (UniProt Q96RI1); experiment: OT_FXR_FXRSRC1_1440: Odyssey Thera (OT) 24-hour HEK293T Protein-Complementation Assay for Farnesoid X receptor/SRC-1 Co-activator (AID 2283384)
# Method in brief: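 HEK293T cells were dosed with compound and read 24 h later by fluorescence intensity from protein-fragment complementation reporting FXR/SRC-1 co-activator interaction. Gain of signal was fitted relative to DMSO negative control as baseline.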
# [8] = target: Retinoic acid receptor RXR-alpha (Homo sapiens) (UniProt P19793); experiment: OT_NURR1_NURR1RXRa_0480: Odyssey Thera (OT) 8-hour HEK293T Protein Complementation Assay for Nurr1/retinoid X receptor (RXR) (AID 2283385)
# Sequence of Retinoic acid receptor RXR-alpha (Homo sapiens) (P19793 whole entry, looked up, the tested form may be a part): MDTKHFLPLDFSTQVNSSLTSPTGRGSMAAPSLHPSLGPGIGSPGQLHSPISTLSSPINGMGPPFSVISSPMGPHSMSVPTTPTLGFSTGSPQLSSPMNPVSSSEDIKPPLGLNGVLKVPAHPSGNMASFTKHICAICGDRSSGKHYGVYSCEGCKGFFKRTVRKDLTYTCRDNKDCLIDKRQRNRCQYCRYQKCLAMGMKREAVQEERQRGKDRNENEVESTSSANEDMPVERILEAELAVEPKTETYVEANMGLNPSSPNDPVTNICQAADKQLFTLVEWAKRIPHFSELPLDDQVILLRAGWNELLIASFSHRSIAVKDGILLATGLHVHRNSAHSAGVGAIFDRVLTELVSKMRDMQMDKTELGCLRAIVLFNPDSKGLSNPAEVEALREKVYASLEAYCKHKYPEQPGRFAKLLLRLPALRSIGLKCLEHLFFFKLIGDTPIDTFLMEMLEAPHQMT
# Method in brief: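 HEK293T cells expressing Nurr1 and RXRα fused to reporter fragments were dosed with compound for 8 hours. Complex formation was read as fluorescence intensity and analysed as gain of signal against DMSO as baseline.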
# [9] = target: rat Serotonin Transporter (SERT), Slc6a4 (gene 25553) (UniProt P31652); experiment: NVS_TR_rSERT: NovaScreen (NVS) Transporter Assay for rat Serotonin Transporter (SERT) (AID 2283375)
# Method in brief: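 Rat forebrain membranes; radioligand displacement at SERT read by filter-based scintillation counting, 1 h after dosing. Screened in duplicate at 25 uM, actives then run in concentration series; loss of signal versus DMSO baseline.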
# [10] = target: Norway rat Vesicular Monoamine Transporter (VMAT2), neurotransmitter transporter, Slc18a2 (gene 25549) (UniProt Q01827); experiment: NVS_TR_rVMAT2: NovaScreen (NVS) Transporter Assay for Norway rat Vesicular Monoamine Transporter (VMAT2), neurotransmitter transporter (AID 2283376);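 further: actives lower the bound radioligand signal below the DMSO level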
# Sequence of Norway rat Vesicular Monoamine Transporter (VMAT2), neurotransmitter transporter, Slc18a2 (gene 25549) (Q01827 whole entry, looked up): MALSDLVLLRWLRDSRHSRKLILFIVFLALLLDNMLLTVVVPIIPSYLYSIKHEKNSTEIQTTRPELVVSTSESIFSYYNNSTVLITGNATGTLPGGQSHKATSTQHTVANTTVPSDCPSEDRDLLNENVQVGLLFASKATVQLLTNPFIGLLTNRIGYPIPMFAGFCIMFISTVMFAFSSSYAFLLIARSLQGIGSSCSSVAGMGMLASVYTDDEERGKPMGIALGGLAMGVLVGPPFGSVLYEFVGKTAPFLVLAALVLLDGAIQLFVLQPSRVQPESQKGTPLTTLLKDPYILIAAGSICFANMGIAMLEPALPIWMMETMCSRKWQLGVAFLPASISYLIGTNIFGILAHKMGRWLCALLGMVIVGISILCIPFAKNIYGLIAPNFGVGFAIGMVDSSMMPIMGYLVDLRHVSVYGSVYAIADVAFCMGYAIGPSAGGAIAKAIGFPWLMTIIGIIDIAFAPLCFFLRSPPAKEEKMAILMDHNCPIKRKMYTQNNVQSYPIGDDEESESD
# Method in brief: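 Rat forebrain tissue preparation used in a cell-free radioligand binding format; displacement read by filter-based scintillation counting 1 hour after dosing. Primary screen in duplicate at 25 uM, actives then run in concentration series; loss of signal versus DMSO baseline.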
# [11] = target: Estrogen receptor beta (Homo sapiens) (UniProt Q92731); experiment: OT_ER_ERbERb_1440: Odyssey Thera (OT) 24-hour HEK293T Protein-Complementation Assay for Estrogen Receptor-beta/-beta Homodimer (AID 2283380);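 further: fluorescence gain from ER beta LBD homodimer complementation read by laser scanning cytometry; scored as signal increase over DMSO baseline for both agonists and antagonists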
# Sequence of Estrogen receptor beta (Homo sapiens) (Q92731 whole entry, looked up, the tested form may be a part): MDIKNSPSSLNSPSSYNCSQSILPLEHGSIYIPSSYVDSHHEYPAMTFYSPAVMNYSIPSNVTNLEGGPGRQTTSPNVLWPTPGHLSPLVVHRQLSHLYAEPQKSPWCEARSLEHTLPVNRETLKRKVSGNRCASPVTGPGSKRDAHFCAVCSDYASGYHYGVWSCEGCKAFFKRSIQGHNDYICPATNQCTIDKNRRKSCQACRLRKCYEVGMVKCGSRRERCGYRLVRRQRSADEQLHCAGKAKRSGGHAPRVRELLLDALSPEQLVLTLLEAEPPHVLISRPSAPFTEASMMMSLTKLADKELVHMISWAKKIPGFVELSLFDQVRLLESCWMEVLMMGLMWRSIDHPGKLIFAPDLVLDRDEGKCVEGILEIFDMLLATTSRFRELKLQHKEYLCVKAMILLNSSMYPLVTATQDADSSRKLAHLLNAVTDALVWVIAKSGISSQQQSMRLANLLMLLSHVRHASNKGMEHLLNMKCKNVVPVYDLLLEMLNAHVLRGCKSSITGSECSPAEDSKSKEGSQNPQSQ
# Method in brief: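 HEK293T cells stably expressing human ER-beta LBD (aa 310-547) PCA homodimer pair, dosed 24 h; formaldehyde-fixed, Draq5-stained. Readout: increase in nuclear (agonist) or nuclear plus cytoplasmic (antagonist) fluorescence intensity versus DMSO, gain-of-signal fitting.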
# [12] = system: guinea pig Dopamine Transporter (DAT), gene 100714898; experiment: NVS_TR_gDAT: NovaScreen (NVS) Transporter Assay for guinea pig Dopamine Transporter (DAT) (AID 2283369);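 further: active compounds lower bound radioligand signal relative to DMSO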
# Method in brief: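 Guinea pig striatal membranes, cell-free radioligand binding with filter-based scintillation counting, read 2 h after dosing. Loss of signal versus DMSO baseline; single-concentration primary (25 uM) then concentration-response up to 50 uM.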
# [13] = target: human Serotonin Transporter (SERT), SLC6A4 (gene 6532) (UniProt P31645); experiment: NVS_TR_hSERT: NovaScreen (NVS) Transporter Assay for human Serotonin Transporter (SERT) (AID 2283372)
# Method in brief: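 Radioligand binding to native SERT in human platelet membranes, read by filter-based scintillation counting 1 h after dosing. Primary screen in duplicate at 25 uM; actives followed up in concentration series; loss of signal versus DMSO baseline.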
# [14] = target: human Dopamine Transporter (DAT), SLC6A3 (gene 6531) (UniProt Q01959); experiment: NVS_TR_hDAT: NovaScreen (NVS) Transporter Assay for human Dopamine Transporter (DAT) (AID 2283374);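 further: activity means loss of bound radioligand signal relative to DMSO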
# Method in brief: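 Cell-free radioligand binding to extracted human DAT protein, read 1 h after dosing by filter-based scintillation counting. Loss of specific binding scored against DMSO baseline; primary screen in duplicate at 25 uM, actives then run in concentration series.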
# [15] = system: rat Norepinephrine Transporter (NET), gene 83511; experiment: NVS_TR_rNET: NovaScreen (NVS) Transporter Assay for rat Norepinephrine Transporter (NET) (AID 2283373)
# Method in brief: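 Rat forebrain membranes; radioligand binding measured by filter-based scintillation counting 1 hour after dosing. Loss of specific binding versus DMSO baseline scored; primary screen in duplicate at 25 uM, actives followed up in concentration series.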
smiles,measurement,setting,value
ClC1=C(Cl)[C@]2(Cl)[C@H]3[C@H]([C@@H]4C=C[C@H]3C4)[C@@]1(Cl)C2(Cl)Cl,outcome,[1],inactive
same,outcome,[2],inactive
Nc1ccc(Cl)cc1N,outcome,[3],inactive
same,AC50,[4],38.9 µM (active)
same,outcome,[5],inactive
same,AC50,[6],35.3 µM (active)
same,AC50,[7],33.8 µM (active)
same,AC50,[8],39.2 µM (active)
same,outcome,[8],inactive
COC(=O)c1ccccc1N,outcome,[9],inactive
same,outcome,[10],inactive
same,outcome,[11],inactive
same,outcome,[8],inactive
CC(C)(O)c1cnn2c(-c3ccc(F)c(-c4c(F)cccc4C#N)c3)cnc2n1,outcome,[3],inactive
same,outcome,[5],inactive
same,AC50,[11],93.7 µM (active)
same,AC50,[6],35.7 µM (active)
same,AC50,[7],64.9 µM (active)
same,AC50,[8],84.7 µM (active) and 91.1 µM (active)
CC(C)(OOC(C)(C)c1ccccc1)c1ccccc1,outcome,[10],inactive
same,outcome,[5],inactive
same,AC50,[11],9.59 µM (active)
same,AC50,[6],58.3 µM (active)
same,AC50,[7],65.1 µM (active)
same,AC50,[8],77.4 µM (active) and 93.2 µM (active)
O=C(Nc1ccccc1)c1ccccc1I,AC50,[12],12.8 µM (active)
same,outcome,[3],inactive
same,AC50,[4],11.2 µM (active)
same,outcome,[11],inactive
same,outcome,[2],inactive
same,outcome,[8],inactive
COP(=S)(OC)SCN1C(=O)c2ccccc2C1=O,AC50,[4],2.04 µM (active)
same,outcome,[11],inactive
same,outcome,[6],inactive
same,outcome,[7],inactive
same,outcome,[8],inactive
CS(=O)(=O)NC(=O)c1cc(Oc2ccc(C(F)(F)F)cc2Cl)ccc1[N+](=O)[O-],outcome,[3],inactive
same,outcome,[11],inactive
same,outcome,[6],inactive
c1ccc(N=Nc2ccccc2)cc1,outcome,[3],inactive
same,outcome,[8],inactive
COC(=O)Nc1nc2ccccc2[nH]1,outcome,[5],inactive
same,outcome,[11],inactive
same,outcome,[8],inactive
OCCCBr,outcome,[11],inactive
same,outcome,[2],inactive
O=C1CCCO1,outcome,[5],inactive
same,outcome,[11],inactive
same,outcome,[7],inactive
same,outcome,[8],inactive
O=Cc1ccco1,outcome,[13],inactive
same,outcome,[8],inactive
Nc1ccc([N+](=O)[O-])cc1,outcome,[4],inactive
same,outcome,[5],inactive
same,outcome,[11],inactive
same,AC50,[7],13.3 µM (active)
same,outcome,[8],inactive
CC(C)N(Cc1ccccc1)C(=O)C(C)(C)C,AC50,[12],13.7 µM (active)
same,AC50,[14],6.52 µM (active)
same,outcome,[5],inactive
same,AC50,[11],41.5 µM (active)
same,outcome,[6],inactive
same,outcome,[7],inactive
same,outcome,[8],inactive
ClC1=C(Cl)C2(Cl)C3C(Cl)C=CC3C1(Cl)C2(Cl)Cl (stereo not drawn),outcome,[11],inactive
same,outcome,[2],inactive
same,outcome,[8],inactive
Cc1cccc(N)c1N,AC50,[3],0.00229 µM (active)
same,AC50,[4],5.57 µM (active)
same,outcome,[11],inactive
same,AC50,[6],42.8 µM (active)
same,AC50,[7],49.3 µM (active)
same,AC50,[8],33.9 µM (active)
same,outcome,[8],inactive
CCC(C)c1ccc(O)cc1 (stereo not drawn),AC50,[12],4.96 µM (active)
same,outcome,[15],inactive
same,AC50,[14],4.96 µM (active)
same,outcome,[10],inactive
same,AC50,[4],9.53 µM (active)
same,AC50,[11],28.2 µM (active)
same,outcome,[6],inactive
same,outcome,[7],inactive
same,outcome,[8],inactive
[O-][Cl+]O,outcome,[11],inactive
same,outcome,[2],inactive
CC(C)(C)OOC(C)(C)CCC(C)(C)OOC(C)(C)C,outcome,[11],inactive
same,outcome,[8],inactive
Cc1ccc(N)cc1,outcome,[8],inactive
OCCCl,outcome,[11],inactive
same,outcome,[6],inactive
same,outcome,[8],inactive
C1=Cc2cccc3cccc1c23,outcome,[8],inactive
Clc1ccc(C(c2ccc(Cl)cc2)C(Cl)Cl)cc1,AC50,[2],12 µM (active)
same,AC50,[8],92.4 µM (active)
Clc1ccc(C(c2ccc(Cl)cc2)C(Cl)(Cl)Cl)cc1,AC50,[11],29.1 µM (active)
same,AC50,[6],11.2 µM (active)
same,outcome,[7],inactive
same,AC50,[8],70.1 µM (active)
Oc1ccccc1Cl,outcome,[8],inactive
Brc1ccc(Oc2ccccc2)cc1,outcome,[2],inactive
same,outcome,[8],inactive
CCCSC(=O)N(CCC)CCC,outcome,[8],inactive
Cc1ccc(N=C=O)cc1N=C=O,outcome,[8],inactive
CCOc1cccc(C2(N3CCN(c4ccccc4)CC3)CCC(C)CC2)c1 (stereo not drawn),outcome,[2],inactive
same,outcome,[8],inactive
CN(C)c1ccccc1,outcome,[11],inactive
same,outcome,[6],inactive
same,outcome,[7],inactive
CCN(CC)N=O,outcome,[6],inactive
same,outcome,[7],inactive
same,outcome,[8],inactive
Clc1ccccc1Cl,AC50,[11],7.71 µM (active)
same,outcome,[6],inactive
same,outcome,[7],inactive
O=P(OCCCl)(OCCCl)OCCCl,outcome,[11],inactive
same,outcome,[6],inactive
same,outcome,[7],inactive
same,outcome,[8],inactive
Clc1ccc(Cl)c(Cl)c1,outcome,[11],inactive
same,outcome,[8],inactive
CCN(CC)CCO,outcome,[11],inactive
same,outcome,[8],inactive
c1ccc2c(c1)oc1ccccc12,outcome,[11],inactive
same,outcome,[8],inactive
ClCCOCCCl,outcome,[11],inactive
same,outcome,[6],inactive
same,outcome,[7],inactive
same,outcome,[8],inactive
[As]#[In],outcome,[11],inactive
same,outcome,[8],inactive
COc1cc(C=O)cc2c1[C@H](COC(N)=O)[C@]1(OC(C)=O)ON2C[C@H]2[C@@H]1N2C(C)=O,outcome,[2],inactive
CCC12COCN1COC2,outcome,[2],inactive
same,outcome,[8],inactive
c1ccc2c(c1)-c1cccc3cccc-2c13,AC50,[11],50 µM (active)
same,outcome,[8],inactive
CN(C)C(=O)Nc1ccc(Cl)cc1,outcome,[11],inactive
same,outcome,[6],inactive
same,AC50,[7],66.9 µM (active)
same,outcome,[8],inactive
c1ccc(C2CO2)cc1 (stereo not drawn),outcome,[8],inactive
CC(O)CCO (stereo not drawn),outcome,[11],inactive
same,outcome,[8],inactive
O=C(O)C1C2CCC(O2)C1C(=O)O (stereo not drawn),AC50,[8],74.3 µM (active)
same,outcome,[8],inactive
c1ccc(NNc2ccccc2)cc1,outcome,[11],inactive
same,outcome,[6],inactive
same,outcome,[7],inactive
same,outcome,[8],inactive

# Source: PubChem BioAssay (EPA / NIEHS)
